From PubChem BioAssay AID1159580 (chemical genetic matrix, 2015)
Values joined by “and” are separate entries in the source; they are usually repeats but may differ in a detail not shown here. Identical values can stand only once. The whole screen tested about 5,500 compounds, of which about 2,000 (36%) were called active. Another 18% or so got no clear call; they are omitted. Rule as the data show it: active = normalized growth mostly below about 0.91 (no sharp cut-off); inconclusive = no clear call, values can overlap the other calls; inactive = mostly above about 0.92. The list shows a part of the results.

Test: chemical genetic growth profiling, strain panel (AID 1159580);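 also: tested at 20 µM; growth read once vehicle control cultures reached saturation at 30 °C; 1 = growth at the plate median or of vehicle wells; lower values mean less growth of the strain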
Conditions: S. cerevisiae deletion strains, growth OD

Measured: normalized growth

Cn1nnnc1SCC1=C(C(=O)O)N2C(=O)C(NC(=O)C(O)c3ccccc3)C2SC1 (configuration not stated)
inactive: locus YAL013W, strain DEP1, hits give low values 1.02 | locus YAL021C, strain ccr4, hits give low values 0.97 | locus YAL026C, strain drs2, hits give low values 0.972 | locus YAL030W, strain snc1, hits give low values 0.983 | locus YBL061C, strain skt5, hits give low values 0.97 | locus YBR009C, strain hhf1, hits give low values 0.988 | locus YBR021W, strain FUR4, hits give low values 1.01 | locus YBR023C, strain chs3, hits give low values 0.964 | locus YBR171W, strain sec66, hits give low values 0.945 | locus YBR229C, strain ROT2, hits give low values 1.01 | locus YBR231C, strain swc5, hits give low values 0.991 | locus YBR279W, strain paf1, hits give low values 0.977 | locus YCL011C, strain gbp2, hits give low values 0.971 | locus YCL016C, strain dcc1, hits give low values 0.967 | locus YCL029C, strain bik1, hits give low values 0.996 | locus YCL061C, strain MRC1, hits give low values 0.968 | locus YCL069W, strain vba3, hits give low values 0.973 | locus YCR088W, strain abp1, hits give low values 0.975 | locus YDL005C, strain med2, hits give low values 0.972 | locus YDL035C, strain GPR1, hits give low values 1.03 | locus YDL040C, strain nat1, hits give low values 0.984 | locus YDL074C, strain BRE1, hits give low values 1.05 | locus YDL101C, strain DUN1, hits give low values 1.02 | locus YDL134C, strain PPH21, hits give low values 1.02 | locus YDL185W, strain tfp1, hits give low values 1 | locus YDL192W, strain arf1, hits give low values 1 | locus YDR001C, strain nth1, hits give low values 0.979 | locus YDR069C, strain doa4, hits give low values 0.978 | locus YDR101C, strain arx1, hits give low values 0.99 | locus YDR137W, strain rgp1, hits give low values 0.943 | locus YDR150W, strain NUM1, hits give low values 1.03 | locus YDR159W, strain sac3, hits give low values 0.985 | locus YDR162C, strain NBP2, hits give low values 1.06 | locus YDR195W, strain ref2 0.969 | locus YDR297W, strain sur2, hits give low values 0.983 | locus YDR318W, strain mcm21, hits give low values 0.996 | locus YDR334W, strain swr1, hits give low values 0.964 | locus YDR335W, strain msn5, hits give low values 0.978 | locus YDR388W, hits give low values 0.991 | locus YDR392W, strain spt3, hits give low values 0.873 | locus YDR502C, strain sam2, hits give low values 1.01 | locus YEL003W, strain gim4, hits give low values 0.995 | locus YEL037C, strain rad23, hits give low values 0.972 | locus YEL061C, strain CIN8 (second series), hits give low values 0.978 | locus YEL061C, strain CIN8, hits give low values 1.01 | locus YER015W, strain faa2, hits give low values 0.99 | locus YER016W, strain bim1, hits give low values 0.995 | locus YER110C, hits give low values 0.997 | locus YER111C, strain swi4, hits give low values 0.96 | locus YER155C, strain BEM2 (second series), hits give low values 0.973 | locus YER155C, strain BEM2, hits give low values 1.02 | locus YER167W, strain BCK2, hits give low values 1.02 | locus YFR010W, strain ubp6, hits give low values 0.974 | locus YGL078C, strain dbp3, hits give low values 1 | locus YGL086W, strain mad1, hits give low values 1 | locus YGL167C, strain pmr1, hits give low values 0.967 | locus YGL173C, strain kem1, hits give low values 0.97 | locus YGL227W, strain vid30, hits give low values 0.984 | locus YGL240W, strain doc1, hits give low values 0.992 | locus YGL248W, strain PDE1, hits give low values 1.02 | locus YGL253W, strain hxk2, hits give low values 0.98 | locus YGR078C, strain PAC10, hits give low values 1.05 | locus YGR135W, strain pre9, hits give low values 1.01 | locus YGR229C, strain SMI1, hits give low values 1.03 | locus YGR252W, strain gcn5, hits give low values 0.972 | locus YHR013C, strain ard1, hits give low values 0.952 | locus YHR027C, strain rpn1, hits give low values 0.968 | locus YHR030C, strain SLT2, hits give low values 1.01 and 0.991 | locus YHR079C, strain IRE1 (second series), hits give low values 1 | locus YHR079C, strain IRE1, hits give low values 0.984 | locus YHR094C, strain hxt1, hits give low values 1 | locus YHR129C, strain ARP1, hits give low values 1.01 | locus YHR142W, strain chs7, hits give low values 0.951 | locus YHR200W, strain rpn10, hits give low values 1.01 | locus YIL066C, strain RNR3, hits give low values 1.02 | locus YIL073C, strain SPO22, hits give low values 1.03 | locus YIL125W, strain kgd1, hits give low values 1.01 | locus YIR030C, strain dcg1, hits give low values 1 | locus YJL092W, strain hpr5, hits give low values 0.976 | locus YJL095W, strain BCK1 (second series), hits give low values 0.987 | locus YJL095W, strain BCK1, hits give low values 1.02 and 0.987 | locus YJL115W, strain asf1, hits give low values 0.958 | locus YJL129C, strain trk1, hits give low values 0.973 | locus YJL134W, strain LCB3, hits give low values 1.01 | locus YJL154C, strain vps35, hits give low values 0.982 | locus YJL164C, strain tpk1, hits give low values 0.954 | locus YJL166W, strain qcr8, hits give low values 0.968 | locus YJL168C, strain set2, hits give low values 0.995 | locus YJL187C, strain SWE1 (second series), hits give low values 1.02 | locus YJL187C, strain SWE1, hits give low values 0.974 | locus YJR043C, strain POL32, hits give low values 1.02 | locus YJR066W, strain TOR1, hits give low values 0.938
